# According to PubChem BioAssay (Tox21):
# “And” between values parts separate entries of the source, which are not always exact repeats. Identical values can stand only once. Results filed as inconclusive are left out. Entries that show only a call come without a potency. The source holds several records for some structures; these can differ, active in one and inactive in another. The source made the active and inactive calls. Unless noted, calls follow the shape of the dose curve; as a rule, active = well fitted curve in the direction sought with a large enough effect in the repeat runs; inconclusive = weak or mixed curves; inactive = no such curve, though single readings can be large; an effect the other way counts as inactive or inconclusive.
# Assays:
# [1] = target: Thyrotropin receptor (Homo sapiens) (UniProt P16473); test: qHTS assay to identify small molecule agonists of the thyroid stimulating hormone receptor (TSHR) signaling pathway (AID 1224843; calls by dose curve; also: nearly all actives have a fitted effect of over 45% in size; also: potency is read from the fitted curve at half-maximal effect)
# Sequence of Thyrotropin receptor (Homo sapiens) (P16473 whole entry, looked up): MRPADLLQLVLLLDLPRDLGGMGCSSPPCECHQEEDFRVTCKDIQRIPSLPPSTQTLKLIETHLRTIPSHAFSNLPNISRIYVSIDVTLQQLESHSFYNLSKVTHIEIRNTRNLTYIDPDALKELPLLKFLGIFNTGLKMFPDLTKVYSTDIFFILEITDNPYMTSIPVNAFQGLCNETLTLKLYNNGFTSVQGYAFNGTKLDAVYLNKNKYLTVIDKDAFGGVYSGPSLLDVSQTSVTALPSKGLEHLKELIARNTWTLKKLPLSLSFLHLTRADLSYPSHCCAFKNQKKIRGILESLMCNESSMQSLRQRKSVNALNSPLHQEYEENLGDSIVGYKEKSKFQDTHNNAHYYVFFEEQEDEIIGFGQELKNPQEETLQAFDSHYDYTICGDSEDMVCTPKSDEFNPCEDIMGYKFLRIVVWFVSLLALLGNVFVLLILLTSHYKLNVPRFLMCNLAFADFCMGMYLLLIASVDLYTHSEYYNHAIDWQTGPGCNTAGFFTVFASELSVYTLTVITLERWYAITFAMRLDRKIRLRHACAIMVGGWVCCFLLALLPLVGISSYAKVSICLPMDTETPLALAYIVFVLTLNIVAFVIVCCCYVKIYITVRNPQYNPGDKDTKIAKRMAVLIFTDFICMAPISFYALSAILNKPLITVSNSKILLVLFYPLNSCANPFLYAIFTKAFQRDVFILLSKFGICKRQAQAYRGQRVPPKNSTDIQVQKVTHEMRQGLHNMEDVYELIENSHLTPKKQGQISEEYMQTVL
# How it was run: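 Agonist-mode screen: TSHR HEK293 cells received test chemicals for half an hour at room temperature, then HTRF cAMP detection reagents for one hour prior to fluorescence measurement. Each chemical ran as a 15-concentration series, triplicated.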
# [2] = qHTS assay to identify small molecule agonists of H2AX (AID 1224845; active = well fitted activation curve with a large enough effect in the signal ratio in the repeat runs, not every such curve was filed as active; the % refers to the signal ratio)
# How it was run: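 Wild-type CHO-K1 cells, plated overnight, exposed 3hr at 37C to 15 concentrations (0.76% DMSO final). Lysed, then HTRF anti-pH2AX (S139) cryptate and anti-H2AX-d2 antibodies, 24 hr room temperature; 665/620 nm emission read.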
# [3] = qHTS assay to identify small molecule agonists of the hypoxia (HIF-1) signaling pathway (AID 1224846; active = well fitted activation curve with a large enough effect in the signal ratio in the repeat runs, not every such curve was filed as active; the % refers to the signal ratio)
# How it was run: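 In ME-180 cells bearing an HRE-bla construct, 17 h treatment with DMSO-dissolved compounds at 37C was followed by CCF4-AM loading to quantify reporter induction.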
# [4] = qHTS assay to identify small molecule agonists of H2AX - cell viability counter screen (AID 1224847; calls by dose curve; also: nearly all actives have a fitted effect of over 30% in size; also: potency is read from the fitted curve at half-maximal effect)
# How it was run: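 For this counter screen, overnight-attached CHO-K1 cells received test compounds (15 concentrations, 0.76% DMSO final); 3 hr later at 37C, CellTiter-Glo reagent was added and luminescence recorded after 30 min at room temperature.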
# [5] = qHTS RealTime-Glo MT Cell Viability Assay in HepG2 cells - 24 hour (AID 1224867); also: nearly all actives have a fitted effect of over 50% in size; also: potency is read from the fitted curve at half-maximal effect
# How it was run: (§1)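 HepG2 suspension premixed with RealTime-Glo reagents is plated at 600 cells per well and left 5 h at 37 C/5% CO2. Compounds in DMSO then go in, and bioluminescence reflecting viable cell number is recorded over 40 h.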
# [6] = qHTS RealTime-Glo MT Cell Viability Assay in HEK293 cells - 32 hour (AID 1224868); also: nearly all actives have a fitted effect of over 50% in size; also: potency is read from the fitted curve at half-maximal effect
# How it was run: (§2)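 Reads taken at 0, 8, 16, 24, 32 and 40 h from the same wells. HEK293 cells (600/well) carried RealTime-Glo reagents from seeding, with compound added after a 5 h settle at 37 C.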
# [7] = A CellTox Green Cytotoxicity Assay to monitor cytotoxicity in HEK293 cells - 0 hour (AID 1224869); also: nearly all actives have a fitted effect of over 50% in size
# How it was run: (§3)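 Homogeneous no-lysis format: HEK293 cell suspension mixed with CellTox Green reagent, seeded, incubated 5 h at 37 C/5% CO2, then dosed by pintool with compound in DMSO.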
# [8] = qHTS RealTime-Glo MT Cell Viability Assay in HepG2 cells - 40 hour (AID 1224870); also: nearly all actives have a fitted effect of over 50% in size; also: potency is read from the fitted curve at half-maximal effect
# How it was run: (§4)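 HepG2 cells (600/well) mixed with RealTime-Glo MT reagent, settled 5 h at 37 C/5% CO2 before compound addition. Nonlytic NanoLuc luminescence from viable-cell prosubstrate reduction read repeatedly during 40 h treatment at 37 C.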
# [9] = A CellTox Green Cytotoxicity Assay to monitor cytotoxicity in HEK293 cells - 40 hour (AID 1224871); also: nearly all actives have a fitted effect of over 45% in size; also: potency is read from the fitted curve at half-maximal effect
# How it was run: as §3
# [10] = qHTS RealTime-Glo MT Cell Viability Assay in HEK293 cells - 16 hour (AID 1224872); also: nearly all actives have a fitted effect of over 50% in size; also: potency is read from the fitted curve at half-maximal effect
# How it was run: as §2
# [11] = qHTS RealTime-Glo MT Cell Viability Assay in HepG2 cells - 8 hour (AID 1224873); also: nearly all actives have a fitted effect of over 55% in size; also: potency is read from the fitted curve at half-maximal effect
# How it was run: as §4
# [12] = qHTS RealTime-Glo MT Cell Viability Assay in HEK293 cells - 40 hour (AID 1224874); details: RealTime-Glo luminescence; max response: stronger effect = lower value; also: nearly all actives have a fitted effect of over 50% in size; also: potency is read from the fitted curve at half-maximal effect
# How it was run: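 Measured as luminescence from the same continuously cultured HEK293 wells at successive time points (0, 8, 16, 24, 32, 40 h) after compound addition. Reagent present from seeding; dosing at 5 h; incubation 37 C.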
# [13] = A CellTox Green Cytotoxicity Assay to monitor cytotoxicity in HEK293 cells - 24 hour (AID 1224875); also: nearly all actives have a fitted effect of over 45% in size; also: potency is read from the fitted curve at half-maximal effect
# How it was run: as §3
# [14] = A CellTox Green Cytotoxicity Assay to monitor cytotoxicity in HepG2 cells - 16 hour (AID 1224876); also: nearly all actives have a fitted effect of over 45% in size; also: potency is read from the fitted curve at half-maximal effect
# How it was run: (§5)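 Fluorescent DNA-binding dye, 600 HepG2 cells/well, 5 h preincubation then compound in DMSO; same plates read at 0–40 h, 37 C.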
# [15] = qHTS RealTime-Glo MT Cell Viability Assay in HepG2 cells - 32 hour (AID 1224877); also: nearly all actives have a fitted effect of over 55% in size; also: potency is read from the fitted curve at half-maximal effect
# How it was run: as §1
# [16] = A CellTox Green Cytotoxicity Assay to monitor cytotoxicity in HepG2 cells - 24 hour (AID 1224878); also: nearly all actives have a fitted effect of over 45% in size; also: potency is read from the fitted curve at half-maximal effect
# How it was run: as §5
# [17] = A CellTox Green Cytotoxicity Assay to monitor cytotoxicity in HepG2 cells - 40 hour (AID 1224879); also: nearly all actives have a fitted effect of over 40% in size; also: potency is read from the fitted curve at half-maximal effect
# How it was run: as §5
# [18] = qHTS assay to identify small molecule agonists of the hypoxia (HIF-1) signaling pathway - cell viability counter screen (AID 1224844; calls by dose curve; also: nearly all actives have a fitted effect of over 50% in size; also: potency is read from the fitted curve at half-maximal effect)
# How it was run: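 Same wells as the HIF-1 reporter screen; ME-180 cells carrying HRE-bla, 17 hr treatment at 37C; CellTiter-Glo luminescence read after 30 min at room temperature.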
# [19] = qHTS assay to identify small molecule antagonists of the estrogen related receptor (ERR) signaling pathway from Tox21 library (AID 1224848); also: nearly all actives have a fitted effect of over 50% in size; also: potency is read from the fitted curve at half-maximal effect
# How it was run: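 Quantitative high-throughput format: ERR reporter cells (2,000/well) pre-incubated 6 h, treated 18 h at 37 C with compounds in DMSO alongside positive and negative controls, then read by ONE-Glo luminescence.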
# [20] = qHTS assay to identify small molecule agonists of the estrogen related receptor (ERR) signaling pathway from Tox21 library (AID 1224849; calls by dose curve; also: nearly all actives have a fitted effect of over 15% in size); details: ERR reporter cell line, ONE-Glo luciferase, 18 h
# How it was run: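 Reporter cells (ERR, NTP source) treated with Tox21 10K compounds 18 h, 37 C. Readout: ONE-Glo luminescence, 30 min RT.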
structure (smiles),measurement,setting,value
CC1=CCC(C(C)(C)O)CC1 (stereo unspecified),Potency,[1],inactive
same,outcome,[2],inactive
same,Potency,[3],inactive
same,Potency,[4],inactive
same,Potency,[5],inactive
same,Potency,[6],inactive
same,Potency,[7],inactive
same,Potency,[8],inactive
same,Potency,[9],inactive
same,Potency,[10],inactive
same,Potency,[11],inactive
same,max response,[12],3.53% (inactive) and 0% (inactive)
same,Potency,[13],inactive
same,Potency,[14],inactive and 19.5 µM (active)
same,Potency,[15],inactive
same,Potency,[16],inactive and 21.9 µM (active)
same,Potency,[17],inactive and 21.9 µM (active)
c1ccc2sc(SSN3CCOCC3)nc2c1,Potency,[1],inactive
same,Potency,[18],54.8 µM (active) and 54.9 µM (active)
same,Potency,[19],inactive
same,"activity change, positive = activation",[20]; at 92.4 µM (top of the series),4.82% (inactive) and -28.8% (inactive)
same,Potency,[5],54.9 µM (active)
same,Potency,[6],21.8 µM (active) and 43.6 µM (active)
same,Potency,[7],inactive
same,Potency,[8],inactive and 54.9 µM (active)
same,Potency,[9],38.8 µM (active) and 49 µM (active)
same,Potency,[10],43.6 µM (active)
same,Potency,[12],19.5 µM (active) and 43.6 µM (active)
same,Potency,[13],38.8 µM (active)
same,Potency,[15],inactive and 49 µM (active)
same,Potency,[16],54.9 µM (active)
same,Potency,[17],54.8 µM (active) and 49 µM (active)
CNCCCC12CCC(c3ccccc31)c1ccccc12,Potency,[1],4.33 µM (active) and 26.6 µM (active)
same,Potency,[18],inactive
same,Potency,[4],113 µM (active)
same,Potency,[5],49 µM (active) and 23.9 µM (active)
same,Potency,[6],49 µM (active) and 23.9 µM (active)
same,Potency,[7],inactive
same,Potency,[9],49 µM (active)
same,Potency,[10],54.9 µM (active)
same,Potency,[11],inactive
same,Potency,[12],49 µM (active) and 23.9 µM (active)
same,Potency,[13],54.9 µM (active)
same,Potency,[14],54.9 µM (active) and 26.8 µM (active)
same,Potency,[15],43.6 µM (active) and 23.9 µM (active)
same,Potency,[16],43.6 µM (active) and 23.9 µM (active)
same,Potency,[17],34.7 µM (active) and 23.9 µM (active)
CC(C(=O)O)c1cccc(C(=O)c2ccccc2)c1 (stereo unspecified),Potency,[1],inactive
same,Potency,[18],inactive
same,Potency,[4],inactive
same,Potency,[19],inactive
same,Potency,[5],inactive
same,Potency,[6],inactive
same,Potency,[7],inactive
same,Potency,[8],inactive
same,Potency,[9],inactive
same,Potency,[10],inactive
same,Potency,[11],inactive
same,max response,[12],9.55% (inactive) and 2.14% (inactive)
same,Potency,[13],inactive
same,Potency,[15],inactive
same,Potency,[16],inactive
same,Potency,[17],inactive
CC(=O)c1ccccn1,Potency,[1],inactive
same,outcome,[2],inactive
same,Potency,[3],inactive
same,Potency,[4],inactive
same,Potency,[6],inactive
same,Potency,[7],inactive
same,Potency,[9],inactive
same,Potency,[10],inactive
same,Potency,[11],inactive
same,max response,[12],3.52% (inactive) and 4.42% (inactive)
same,Potency,[13],inactive
same,Potency,[14],inactive
same,Potency,[15],inactive
same,Potency,[16],inactive
same,Potency,[17],inactive
c1cc(-c2ccncc2)ccn1,Potency,[1],inactive
same,outcome,[2],inactive
same,Potency,[3],inactive
same,Potency,[4],inactive
same,Potency,[6],inactive
same,Potency,[7],inactive
same,Potency,[8],inactive
same,Potency,[9],inactive
same,Potency,[10],inactive
same,Potency,[11],inactive
same,max response,[12],-8.48% (inactive) and 4.82% (inactive)
same,Potency,[13],inactive
same,Potency,[15],inactive
same,Potency,[16],inactive
same,Potency,[17],inactive
CCCCC/C=C/C=C/C=O,Potency,[1],inactive
same,outcome,[2],inactive
same,Potency,[3],inactive
same,Potency,[4],inactive
same,Potency,[19],inactive and 54.5 µM (active)
same,"activity change, positive = activation",[20]; at 92.4 µM (top of the series),-1.92% (inactive) and -41.4% (inactive)
same,Potency,[5],inactive
same,Potency,[6],inactive
same,Potency,[7],inactive
same,Potency,[9],54.5 µM (active)
same,Potency,[10],inactive
same,Potency,[11],inactive
same,max response,[12],-25% (inactive)
same,Potency,[13],inactive
same,Potency,[14],inactive
same,Potency,[15],inactive
same,Potency,[16],inactive
same,Potency,[17],54.9 µM (active)
O=C(Nc1ccc(Cl)cc1)Nc1ccc(Cl)c(Cl)c1,Potency,[1],inactive
same,outcome,[2],inactive
same,Potency,[3],inactive
same,Potency,[4],22.5 µM (active) and 28.4 µM (active) and 22 µM (active)
same,Potency,[19],5.42 µM (active) and 11.9 µM (active)
same,"activity change, positive = activation",[20]; at 42.5 µM (top of the series),-29.5% (inactive)
same,"activity change, positive = activation",[20]; at 92.4 µM (top of the series),-26.7% (inactive) and -3.58% (inactive)
same,Potency,[5],inactive
same,Potency,[6],4.34 µM (active) and 4.36 µM (active) and 3.38 µM (active)
same,Potency,[7],inactive
same,Potency,[8],inactive
same,Potency,[9],inactive and 8.71 µM (active)
same,Potency,[11],inactive
same,Potency,[12],4.34 µM (active) and 3.89 µM (active) and 3.01 µM (active)
same,Potency,[13],inactive
same,Potency,[14],inactive
same,Potency,[15],inactive
same,Potency,[16],inactive
CCCCc1oc2ccccc2c1C(=O)c1cc(I)c(OCCN(CC)CC)c(I)c1,Potency,[1],inactive
same,Potency,[18],27.8 µM (active) and 21.3 µM (active)
same,Potency,[4],80.7 µM (active) and 43.8 µM (active)
same,Potency,[19],48.9 µM (active) and 29.8 µM (active)
same,Potency,[5],39.2 µM (active) and 23.9 µM (active)
same,Potency,[6],34.9 µM (active) and 23.9 µM (active)
same,Potency,[7],inactive
same,Potency,[9],44 µM (active)
same,Potency,[10],39.2 µM (active) and 21.3 µM (active)
same,Potency,[11],39.2 µM (active)
same,Potency,[12],34.9 µM (active) and 23.9 µM (active)
same,Potency,[14],44 µM (active)
same,Potency,[15],39.2 µM (active) and 23.9 µM (active)
same,Potency,[16],39.2 µM (active)
same,Potency,[17],31.1 µM (active) and 26.8 µM (active)
CCCCNS(=O)(=O)c1ccccc1,Potency,[1],inactive
same,Potency,[18],inactive
same,Potency,[3],inactive
same,Potency,[4],inactive
same,Potency,[6],inactive and 4.36 µM (active)
same,Potency,[7],inactive
same,Potency,[8],inactive
same,Potency,[9],inactive
same,Potency,[10],inactive and 7.76 µM (active)
same,Potency,[11],inactive
same,Potency,[12],4.36 µM (active)
same,max response,[12],-5.06% (inactive)
same,Potency,[13],inactive
same,Potency,[15],inactive
same,Potency,[16],inactive
same,Potency,[17],inactive
COC(C)COC(C)COC(C)CO (stereo unspecified),Potency,[1],inactive
same,Potency,[18],inactive
same,Potency,[3],inactive
same,Potency,[4],inactive
same,Potency,[19],inactive
same,Potency,[6],inactive
same,Potency,[7],inactive
same,Potency,[9],inactive
same,Potency,[10],inactive
same,Potency,[11],inactive
same,max response,[12],0.372% (inactive) and 18.3% (inactive)
same,Potency,[13],inactive
same,Potency,[14],inactive
same,Potency,[15],inactive
same,Potency,[16],inactive
same,Potency,[17],inactive
